High-throughput results: PubChem BioAssay, National Center for Advancing Translational Sciences (NCATS)
nsP2pro inh: blocks chikungunya virus nsP2 protease peptide cleavage; Q8JUX6; FRET peptide cleavage, nsP2pro, fluorescence 1 h; Potency, µM (doses to about 24.9 µM), for inactives: top-dose activity change, negative = inhibition, actives largely listed as inhibitors; hit rate 1.1% among 31,000; AID 1964107; further: nearly all actives have a fitted effect of over 60% in size
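Purified recombinant nsP2pro (150 nM final) in 10 mM Tris-HCl pH 8.0 with 0.01% Tween 20 was preincubated 15 min at room temperature with compound (7 concentrations, up to 25 uM). FRET peptide 2 substrate (2.5 uM final) was then added; fluorescence was read after 1 h.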
nsP2 cell sec: cell-based CHIKV nsP2 protease inhibition, secondary | cell-based CHIKV nsP2 protease reporter assay | shares compounds with nsP2pro inh | AID 1964100 | Potency, µM (series often up to 51.1 µM), without a hit: at the top dose activity change, negative = inhibition, hits mostly inhibitors | hit rate 10% among 450; further: nearly all actives have a fitted effect of over 70% in size
NSP2 full ctr: selectivity test for CHIKV nsP2 protease inhibitors: full-length NSP2; hit rate 39% among 410; Full-length CHIKV NSP2 protease enzymatic counterscreen; AID 1964101; shares compounds with nsP2pro inh; Potency, µM (titrated, usually from 50.7 µM), without a hit: top-dose activity change, negative = inhibition, actives largely listed as inhibitors; further: nearly all actives have a fitted effect of over 65% in size
Furin counter: human furin inhibition, counterscreen for nsP2pro inhibitors | shares compounds with nsP2pro inh | Recombinant human furin enzymatic counterscreen, fluorogenic substrate | Potency, µM (titrated, usually from 50.6 µM), for inactives: at the highest dose activity change, negative = inhibition, most hits filed as inhibitors | hit rate 6% among 410 | AID 1964102
NS23 peptide cs: nsP2pro inhibition on native NS2/3 peptide substrate | shares compounds with nsP2pro inh | Purified CHIKV nsP2 protease, endogenous NS2/3 peptide cleavage | Potency, µM (doses to about 51 µM), without a hit: at the highest dose activity change, negative = inhibition, actives largely listed as inhibitors | hit rate 34% among 410 | AID 1964103; further: nearly all actives have a fitted effect of over 55% in size
Papain cs: inhibits papain in a CHIKV nsP2 protease selectivity counterscreen. shares compounds with nsP2pro inh. purified papain protease activity, enzymatic inhibition. Potency, µM (titrated, usually from 51 µM), for the others: at the top dose activity change, negative = inhibition, actives largely listed as inhibitors. hit rate 5% among 410
nsP2pro confirm: CHIKV nsP2 protease inhibition, confirmatory qHTS. CHIKV nsP2 protease enzymatic activity, qHTS. shares compounds with nsP2pro inh. AID 1964105. hit rate 43% among 410. Potency, µM (titrated, usually from 25.5 µM), for inactives: top-dose activity change, negative = inhibition, most hits filed as inhibitors; further: nearly all actives have a fitted effect of over 75% in size
HCV NS3 4A cs: selectivity counter-screen for CHIKV nsP2 protease inhibitors: HCV NS3/4A. AID 1964106. Potency, µM (series often up to 50.9 µM), most hits filed as inhibitors. shares compounds with nsP2pro inh. hit rate 20% among 410. HCV NS3/4A protease biochemical counterscreen; further: nearly all actives have a fitted effect of over 55% in size
The depositor's hits bear a star; [ ] = remark or other dose. The sample as a whole holds a higher share of hits than the screen did. The call rests on the fitted dose curve. On the % scale 0 is the no-effect control and ±100 the full control effect; potency means the concentration at half of the fitted maximal effect.

Screening O=C(Nc1ccc(N2CCN(CCOc3ccc(Cl)cc3)CC2)c(C(=O)O)c1)c1ccc(F)cc1 returned nsP2pro inh 3.55µM*, nsP2 cell sec 1.7%, NSP2 full ctr 3.26µM*, Furin counter inconclusive, NS23 peptide cs 8.19µM*, Papain cs 15.9%, nsP2pro confirm 7.11µM* and HCV NS3 4A cs 2.06µM*.
COC(=O)C1=C(C)NC(C)=C(C(=O)OCC(C)C)C1c1ccccc1[N+](=O)[O-] (centres undefined) was read as nsP2pro inh 9.88µM*, nsP2 cell sec inconclusive, NSP2 full ctr inconclusive, Furin counter -11.0%, NS23 peptide cs 14.6µM*, Papain cs 16.7%, nsP2pro confirm 10µM* and HCV NS3 4A cs inactive.
COC(=O)c1cncc(NC(=O)c2cccs2)c1 was read as nsP2pro inh inactive.
For CCC(=O)Oc1ccc2c(c1)CC[C@@H]1[C@H]2CC[C@]2(C)[C@@H](OC(=O)CC)CC[C@@H]12 the results were nsP2pro inh -2.6%.
`CC(=O)N1CCC(N2CCOC[C@H]2c2ncc(-c3ccncc3)[nH]2)CC1` gave nsP2pro inh inactive.
`CCCCCCCCCCCCCCCc1cccc(O)c1C(=O)O` gave nsP2pro inh 83.7%.
`Cc1ccc(NC(=O)Cn2c(=O)n(CCC(=O)NCc3ccc4c(c3)OCO4)c(=O)c3sccc32)c(C)c1` gave nsP2pro inh -20.5%.
Screening CCOC(=O)CSc1nc2ccc(NC(=O)c3ccc(Cl)cc3)cc2s1 returned nsP2pro inh inconclusive and nsP2 cell sec -7.4%.
Screening CC(C)C[C@H](N)c1nnc(SCc2ccc(Cl)cc2Cl)o1 returned nsP2pro inh inconclusive and nsP2 cell sec 30.9%.
For Cc1cc(=O)oc2c3c(ccc12)OCN(Cc1ccccc1Cl)C3 the results were nsP2pro inh 32.3%.
Screening CCOC(=O)c1noc2ncn(Cc3cccc(C#N)c3)c(=O)c12 returned nsP2pro inh -12.8%.
`CNc1oc(-c2cccc3cnccc23)nc1C#N` gave nsP2pro inh 2.6%.
Screening CCOC(=O)N1CCN(C(=O)Cn2sc3nc(C)cc(C)c3c2=O)CC1 returned nsP2pro inh 3.94µM*, nsP2 cell sec 24.2%, NSP2 full ctr inconclusive, Furin counter 3.3%, NS23 peptide cs 20.6µM*, Papain cs -12.9%, nsP2pro confirm 4µM* and HCV NS3 4A cs inactive.
Screening O=C(CN1C(=O)N/C(=C\c2cccn2-c2cccc(C(=O)O)c2)C1=O)Nc1ccc(Cl)cc1 returned nsP2pro inh inactive.
Screening Cc1ccc(S(=O)(=O)O)cc1 returned nsP2pro inh 7.3%.
CN1CCN(c2ccc(Nc3nc(-c4ccncc4)nc4ccccc34)cc2F)CC1 was read as nsP2pro inh 3.0%.
Screening c1csc(CCNc2ncnc3ccc(-c4ccc5c(c4)OCO5)cc23)c1 returned nsP2pro inh -10.3%.
Screening CCCCC1C(=O)N(c2ccccc2)N(c2ccc(O)cc2)C1=O (centres undefined) returned nsP2pro inh 8.81µM*, nsP2 cell sec inconclusive, NSP2 full ctr 20.6µM*, Furin counter -12.9%, NS23 peptide cs 6.51µM*, Papain cs -12.4%, nsP2pro confirm 7.98µM* and HCV NS3 4A cs inactive.
C=CCCC(=O)N1CCOc2c(O)cc(-c3nc4ccccc4s3)cc2C1 was read as nsP2pro inh inactive.
Cc1sc(C)c2c1C(=O)NS2(=O)=O was read as nsP2pro inh -6.9%.
`CCOC(=O)c1c(NC(=O)c2nc(S(C)(=O)=O)ncc2Cl)sc(C(C)=O)c1C` gave nsP2pro inh inconclusive, nsP2 cell sec 3.66µM*, NSP2 full ctr inconclusive, Furin counter -12.0%, NS23 peptide cs 4.61µM*, Papain cs -3.0%, nsP2pro confirm -95.9% and HCV NS3 4A cs inconclusive.
`NC(Cc1c[nH]c2ccc(O)cc12)C(=O)O` (centres undefined) gave nsP2pro inh inconclusive, nsP2 cell sec 7.5%, NSP2 full ctr 6.3%, Furin counter -10.8%, NS23 peptide cs -19.3%, Papain cs -8.1%, nsP2pro confirm -26.0% and HCV NS3 4A cs inactive.
`CN(C)CCNC(=O)c1ccnc(-c2nnc3ccc(N(C)c4ccccc4)nn23)c1` gave nsP2pro inh inactive.
Screening COc1ccc(C(=O)Nc2ccc(S(=O)(=O)N(Cc3ccccc3)c3ccccc3)cc2)cc1 returned nsP2pro inh -7.0%.
For O=C(CCc1ccccc1Br)NCCc1nc2ccccc2[nH]1 the results were nsP2pro inh -8.1%.
O=C(O)c1cc(O)c2c(c1)[O][Bi][O]2 was read as nsP2pro inh -4.1%[0.199 µM].
For O=S(=O)(Nc1nccs1)c1ccc(NCc2cc(F)ccc2O)cc1 the results were nsP2pro inh inactive.
Cc1oc2c(c1C(=O)N1CCOCC1)CN(Cc1cccnc1)CC2 was read as nsP2pro inh -11.3%.
CCS(=O)(=O)c1ncc(Cl)c(C(=O)Nc2ccccc2)n1 was read as nsP2pro inh 71.8%.
`CC1=CC(O)CC(C)(C)C1/C=C/C(C)=C/C=C/C(C)=C/C=C/C=C(C)/C=C/C=C(C)/C=C/C1=C(C)CC(O)CC1(C)C` (centres undefined) gave nsP2pro inh -25.9%.
`CNC(C)CC1CCCC1` (centres undefined) gave nsP2pro inh -3.8%.
`Fc1cc(Nc2nc(-c3ccncc3)nc3ccccc23)ccc1-c1cccc(OC(F)(F)F)c1` gave nsP2pro inh 3.2%.
Cc1cccc(-c2nc3c4ccccc4n(CC(=O)Nc4cc(F)ccc4F)c(=O)n3n2)c1 was read as nsP2pro inh -13.9%.
